RECQ1 helicase = qHTS Assay for Inhibitors of RecQ-Like Dna Helicase 1 (RECQ1). hit rate 0.54% among 240,000. RECQ1 DNA unwinding, red fluorescence kinetic read. Potency, µM (series often up to 57.3 µM), inactives show at the top dose activity, negative = inhibition, hits mostly inhibitors. ATP-dependent DNA helicase Q1 (Homo sapiens), P46063;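 further: plate controls were vehicle for no effect and no enzyme for full effect; nearly all actives have a fitted effect of over 30% in size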
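50 nM RECQ1T1 preincubated 15 min with compound in Tris pH 8.0 buffer with MgCl2, DTT, Tween-20 and 2.5 ug/ml poly(dI-dC); started with 200 nM TAMRA/BHQ-2 forked duplex and 2 mM ATP. Unwinding read as fluorescence (525/598 nm), two reads 2 h apart.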
GoLoco inh red = qHTS Assay for Inhibitors of RGS12 GoLoco Motif Activity (Red Fluorophore); Potency, µM (highest dose often 61.6 µM), for the others: at the highest dose activity, negative = inhibition, most hits filed as inhibitors; Guanine nucleotide-binding protein G(i) subunit alpha-1 (Homo sapiens), P63096; Gai1:RGS12 GoLoco peptide FP, rhodamine, 10 min; AID 880, 2007; hit rate 0.44% among 230,000; active means well fitted inhibition curve with a large enough effect, not every such curve was filed as active; inactive means no such curve, though single readings can be large or run the other way; further: nearly all actives have a fitted effect of over 30% in size
KDM4E inh = qHTS Assay for Inhibitors of Human Jumonji Domain Containing 2E (JMJD2E); Lysine-specific demethylase 4E (Homo sapiens), B2RXH2; JMJD2E catalytic domain, FDH-coupled NADH fluorescence (FDH is formaldehyde dehydrogenase); Potency, µM (top dose mostly 57.1 µM), for the others: top-dose activity change, negative = inhibition, actives largely listed as inhibitors; hit rate 1.6% among 230,000; active means well fitted inhibition curve with a large enough effect, not every such curve was filed as active; inconclusive means small, poorly fitted or top-dose-only effect, or another doubt; inactive means no such curve, though single readings can be large or run the other way;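 further: 0% = wells with enzyme and -100% = buffer wells without enzyme; nearly all actives have a fitted effect of over 50% in size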
L3MBTL1 inh = qHTS Assay for the Inhibitors of L3MBTL1 | AlphaScreen L3MBTL1–H3K9me1 peptide binding | Potency, µM (doses to about 57.1 µM), for inactives: at the top dose activity, negative = inhibition, usual class: inhibitors | hit rate 0.66% among 230,000; further: nearly all actives have a fitted effect of over 60% in size
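First, the protein-peptide complex forms for 30 min at room temperature (L3MBTL1 50 nM, biotinylated H3K9me1 peptide 75 nM). Next, compounds are pin-transferred and incubated 30 min. Finally, AlphaScreen beads are added and read after 30 min.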
APEX1 inh = qHTS Assay for Inhibitors of the Human Apurinic/apyrimidinic Endonuclease 1 (APE1); DNA repair nuclease/redox regulator APEX1 (Homo sapiens), P27695; recombinant APE1, TAMRA/BHQ-2 abasic DNA cleavage fluorescence; Potency, µM (series often up to 65.8 µM), without a hit: top-dose activity change, negative = inhibition, hits mostly inhibitors; hit rate 0.35% among 350,000; AID 2517, 2012;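 further: plate controls were vehicle for no effect and reference inhibitor for full effect; nearly all actives have a fitted effect of over 55% in size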
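Compound pre-exposure to 0.75 nM APE1, 15 min at ambient temperature. Reaction initiated with 50 nM TAMRA/BHQ-2 THF substrate, read immediately in kinetic mode, 525 nm excitation, 598 nm emission.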
BLM inh = qHTS Assay for Inhibitors of Bloom's syndrome helicase (BLM); Potency, µM (series often up to 56.1 µM), for inactives: at the top dose activity change, negative = inhibition, most hits filed as inhibitors; hit rate 0.2% among 350,000; AID 2528, 2010; RecQ-like DNA helicase BLM (Homo sapiens), P54132; recombinant BLM DNA unwinding, fluorescence dequenching;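 further: plate controls were vehicle for no effect and no enzyme for full effect; nearly all actives have a fitted effect of over 35% in size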
Starred values were filed as active, the others as inactive; i = inactive; u = inconclusive; x = no result given; ! = not confirmed by another sample; [ ] = remark or other dose. This excerpt belongs to a sample that is enriched for hits. Unless noted, the call rests on the fitted dose curve; in most records, active means well fitted curve in the direction sought with a large enough effect; inconclusive means small, poorly fitted or top-dose-only effect, or another doubt; inactive means no such curve, though single readings can be large; an effect the other way counts as inactive or inconclusive. Unless noted, on the % scale 0 is the no-effect control and ±100 the full control effect; potency means the concentration at half of the fitted maximal effect.

SMILES	RECQ1 helicase	GoLoco inh red	KDM4E inh	L3MBTL1 inh	APEX1 inh	BLM inh
COC[C@H]1OC(=O)c2coc3c2[C@@]1(C)C1=C(C3=O)C2CCC(=O)[C@@]2(C)C[C@H]1OC(C)=O (some centres undefined)	35µM*	-7%	-2%	x	u	3%
Cc1ccc(N2C(=O)NC(=O)/C(=C\c3cccn3C(C)(C)C)C2=O)cc1	4%	0%	-5%	-2%	1%	-1%
COc1cc2ccccc2c2cc([N+](=O)[O-])oc12	x	-2%[14.2 µM]	x	x	x	x
Cc1cc(C=C2C(=O)N(C)C(=S)N(C)C2=O)c(C)n1-c1cccnc1	-4%	128%	-3%	-11%	-4%	18µM*
c1ccc(-c2ccncc2)cc1	x	x	x	-3%	10%	x
CO[C@H]1[C@H](O)[C@H](O[C@@H]2[C@H](Oc3cccc4c(O)c5c(=O)oc6ccc(C)c7c(=O)oc(c34)c5c67)O[C@@H](C)[C@H](O)[C@H]2O)O[C@@H](C)[C@@H]1O	x	1%[14.2 µM]	x	x	x	x
CC(C)c1cc2c(c(O)c1O)[C@]1(C(=O)O)CCCC(C)(C)C1CC2 (some centres undefined)	3%	-9%	13µM*	x	9%	-16%
COc1ccc(OC)c(C(O)C(C)N)c1 (centres undefined)	6%	13%	1%	-9%	5%	2%
CCCCCCCC/C=C\CCCCCCCC(=O)OC[C@@H](COP(O)(O)=S)OC	25µM*	x	x	x	u	u
O=S1(=O)N(CCN2CC=C(c3c[nH]c4cc(F)ccc34)CC2)c2cccc3c2N1CCC3	76%	15%	16µM*	-13%	-3%	x
OC[C@H]1O[C@@H](n2cnc3cc(Cl)c(Cl)cc32)[C@H](O)[C@H]1O	4%	1%	x	x	-9%	4%
COP(=O)(c1ccc(N(C)C)cc1)C(O)c1ccccc1 (centres undefined)	x	x	x	x	75%	1%
O=C1OC(c2cc(I)c(O)c(I)c2)(c2cc(I)c(O)c(I)c2)c2ccccc21	8.9µM*	-50%	x	x	x	u
Cc1ccc(N)cc1[N+](=O)[O-]	u	28%	x	x	0%	x
CCc1ccc(CCN2CCCCC2)nc1	x	-3%[14.2 µM]	x	x	x	x
Clc1cccc(C(Cl)(Cl)Cl)n1	16%	-4%	x	x	19%	x
Cc1c(N=Cc2c(O)n(Cc3ccccc3)c(=O)[nH]c2=O)c(=O)n(-c2ccccc2)n1C	-1%	0%	3%	4%	-2%	-3%
COc1ccc(OC)c(N2C(=O)NC(=O)/C(=C\c3ccc([N+](=O)[O-])s3)C2=O)c1	-21%	193%	22µM*	10µM*	u	16µM*
CCc1ccc(-n2c(O)c(/C=N/NC(=O)c3ccncc3)c(=O)[nH]c2=O)cc1	-1%	14%	11µM*	-24%	0%	0%
FC(F)(F)c1ccc(Cl)cc1	-2%	-13%	x	x	1%	x
COc1cc2c(cc1OC)[C@]13CC[N@+]4(C)CC5=CCO[C@H]6CC(=O)N2[C@@H]1C6[C@@H]5C[C@]34O (some centres undefined)	x	7%[14.2 µM]	x	x	x	x
C[N+]1(C)C2CCC1CC(OC(=O)C(CO)c1ccccc1)C2 (centres undefined)	-13%	19%	10µM*!	x	-1%	2%
C(=NC1CCCCC1)=NC1CCCCC1	-1%	8%	x	x	0%	x
O=C(O)c1cccc2c1NC(c1cccc([N+](=O)[O-])c1)C1CC(Sc3ccccc3[N+](=O)[O-])C(Cl)C21 (centres undefined)	i	9%	u	20µM*	-10%	-29%
CC1(C)CC(=O)C2=C(C1)OC(N)=C([N+](=O)[O-])C2c1ccc(C#N)s1 (centres undefined)	28µM*	-5%	-28%	-9%	u	-2%
SMILES	RECQ1 helicase	GoLoco inh red	KDM4E inh	L3MBTL1 inh	APEX1 inh	BLM inh
N#CC1=C(N)Oc2c(c(=O)oc3ccccc23)C1c1ccc([N+](=O)[O-])o1 (centres undefined)	i	9%	u	u	35µM*	-3%
NO	-9%	-15%	1.4µM*	x	0%	x
N[C@@H](Cc1c[nH]c2cc([N+](=O)[O-])ccc12)C(=O)O	x	-12%[14.2 µM]	x	x	x	x
Fc1ccccc1N1CCN(Cc2c(F)cccc2F)CC1	i	-5%	20µM*	-11%[11.4 µM]	-8%	-1%
O=C1NC(=O)N(c2ccccc2)C(=O)/C1=C\c1ccc([N+](=O)[O-])s1	u	101%	u	x	u	-6%
CC[N+](C)(CC)CCCCOc1ccc2c(c1)C(=O)c1cc(OCCCC[N+](C)(CC)CC)ccc1-2	-13%	11µM*	-18%	3%	-5%	-29%
Cc1ccc(C(=O)n2c(N)nc3ccccc32)cc1	-3%	10%	35µM*	-8%	-1%	2%
CCS(=O)(=O)N1N=C(c2cccc(NS(C)(=O)=O)c2)CC1c1ccccc1 (centres undefined)	35µM*	229%	u	x	-2%	-18%
O=C(O)CS(=O)(=O)C(c1ccccc1)c1ccccc1	x	8%[14.2 µM]	x	x	x	x
Cc1cc(C)c(-n2c(O)c(/C=N/NC(=O)c3ccncc3)c(=O)[nH]c2=O)c(C)c1	-7%	83%	14µM*	-8%	-5%	-3%
CCN1C(=O)NC(=O)/C(=C\c2cn(CC(=O)O)c3ccccc23)C1=O	x	x	x	x	3%	-1%
Nc1c(C(=O)NCCN2CCOCC2)c2nc3ccccc3nc2n1Cc1ccccc1	-11%	2%	u	33%	-11%	-8%
O=C(O)C1Sc2[nH]c(=O)sc2C2c3cc(Cl)ccc3OC(=O)C12 (centres undefined)	-3%	36%	14µM*	-12%	2%	2%
CCCCCCCCCCCC[N+](C)(C)CCOc1ccccc1	-3%	16%	x	x	20%	-15%

Source: PubChem BioAssay (National Center for Advancing Translational Sciences (NCATS))
